8 compounds from PubChem BioAssay (NCI) can be followed below.

Among the test systems are NCI-H23 lung; NCI-H226 lung; NCI-H322M lung; HOP-62 NSCLC; NCI-H460 lung; HOP-92 NSCLC; NCI-H522 lung; A549/ATCC NSCLC; 786-0 renal; COLO 205 colon; DU-145 prostate; K-562 leukemia; MALME-3M melanoma; MDA-MB-231 breast; RXF 393 renal; SF-268 CNS; SF-295 CNS; SF-539 CNS; UACC-257 melanoma; M14 melanoma.
Test in all cases: NCI-60 one-dose screen, 48 h (100 = growth as untreated, 0 = no growth, -100 = all killed)
Conditions in all cases: 10 µM unless noted

Each structure is given as a SMILES string. About 83,000 compounds went through this panel and 20% of them were active in at least one assay; those are over-represented in the sample as a whole.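 Activity criterion: percent growth below 10, measured after cells in 96-well plates were exposed to a single compound concentration for 48 hours.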 Values without a mark were called inactive. Activity calls are given as the source filed them.

On to `C=C1C(=O)O[C@H]2[C@H]1CC/C(COC(=O)NCc1ccc(Cn3c(=O)sn(-c4ccccc4)c3=O)cc1)=C\CC[C@@]1(C)O[C@@H]21`, for which the growth in the experiment with NCI-H23 lung was 91.7%; with NCI-H226 lung, 55.1%; in the experiment with NCI-H322M lung, 92.7%; in the experiment with HOP-62 NSCLC, 126%; in the experiment with NCI-H460 lung, 81.3%; in the experiment on HOP-92 NSCLC, 10.3%. Besides, the growth was -70.6% (active) in the experiment on NCI-H522 lung; 114% in the experiment with A549/ATCC NSCLC; 39.7% with 786-0 renal; 3.5% (active) in the experiment on COLO 205 colon; 23.3% in the experiment on DU-145 prostate; 1.19% (active) with K-562 leukemia. In addition, the growth is -9.16% (active) with MALME-3M melanoma; 47.2% in the experiment on MDA-MB-231 breast; 6.99% (active) in the experiment with RXF 393 renal; 46.6% in the experiment with SF-268 CNS; 108% in the experiment with SF-295 CNS; 29% in the experiment with SF-539 CNS. Further, the growth is 68.3% in the experiment on UACC-257 melanoma and 14.4% with M14 melanoma.

On to `O=C(Nc1ccccc1O)c1ccc(CNc2ccnc(C(F)(F)F)c2)cc1`, for which the growth was 39.1% in the experiment with NCI-H23 lung; 68.9% with NCI-H226 lung; 56.4% with NCI-H322M lung; 60.3% in the experiment with HOP-62 NSCLC; 38.8% in the experiment on NCI-H460 lung; 78.2% in the experiment with HOP-92 NSCLC. Moreover, the growth in the experiment with NCI-H522 lung is 34.3%; with A549/ATCC NSCLC, 56.5%; in the experiment with 786-0 renal, 45.4%; with COLO 205 colon, 112%; in the experiment with DU-145 prostate, 59%; in the experiment with K-562 leukemia it was 18.2%. For the same compound, the growth in the experiment with MALME-3M melanoma is 22%; in the experiment on MDA-MB-231 breast it was 62.9%; in the experiment on RXF 393 renal, 80.6%; with SF-268 CNS, 54.8%; in the experiment on SF-295 CNS, 36%; in the experiment with SF-539 CNS, 39.1%. Moreover, the growth is 46.4% in the experiment on UACC-257 melanoma and 34% in the experiment on M14 melanoma.

`N#CSc1c[nH]c2ccc(/C=C/C(=O)/C=C(O)/C=C/c3ccc4[nH]cc(SC#N)c4c3)cc12`: the growth is 25.3% with NCI-H23 lung; 31.6% in the experiment with NCI-H226 lung; 96.9% in the experiment on NCI-H322M lung; 28.1% in the experiment on HOP-62 NSCLC; 12.5% with NCI-H460 lung; -21.3% (active) with HOP-92 NSCLC. For the same compound, the growth with NCI-H522 lung is -63.9% (active); in the experiment with A549/ATCC NSCLC it was 12.4%; in the experiment with 786-0 renal it was 13.9%; in the experiment on COLO 205 colon it was -39.7% (active); in the experiment on DU-145 prostate, 29%; with K-562 leukemia, -15.2% (active). The growth is 20.7% in the experiment with MALME-3M melanoma; 22.8% in the experiment on MDA-MB-231 breast; 9.89% (active) in the experiment on RXF 393 renal; 35.5% in the experiment with SF-268 CNS; 57.3% in the experiment on SF-295 CNS; 13.5% with SF-539 CNS. Also, the growth in the experiment with UACC-257 melanoma was 25.9%; in the experiment with M14 melanoma it was -5.11% (active).

Regarding `O=C(NCc1ccc(Cn2c(=O)sn(-c3ccccc3)c2=O)cc1)OCc1ccc2cccc(O)c2n1`, the growth in the experiment on NCI-H23 lung is -67.4% (active); with NCI-H226 lung, 35.6%; in the experiment with NCI-H322M lung, 67.4%; in the experiment on HOP-62 NSCLC it was -58.2% (active); in the experiment on NCI-H460 lung, 27.2%; in the experiment on HOP-92 NSCLC, -65.3% (active). Moreover, the growth with NCI-H522 lung is -53.5% (active); in the experiment with A549/ATCC NSCLC, -27.3% (active); in the experiment with 786-0 renal it was -87.7% (active); with COLO 205 colon it was -57.4% (active); in the experiment with DU-145 prostate, -91.7% (active); in the experiment on K-562 leukemia it was -9.02% (active). Also, the growth is -68.7% (active) in the experiment on MALME-3M melanoma; -45.7% (active) in the experiment on MDA-MB-231 breast; -94.3% (active) with RXF 393 renal; -46.2% (active) with SF-268 CNS; 50.2% in the experiment with SF-295 CNS; -91.7% (active) with SF-539 CNS. Moreover, the growth is -25% (active) with UACC-257 melanoma and -64.2% (active) in the experiment with M14 melanoma.

Regarding `Cc1[nH]c(C(=O)Nc2ccccc2OC2CCN(CCN3CCOCC3)CC2)c(Cl)c1Cl`, the growth in the experiment with NCI-H23 lung was 97.6%; in the experiment on NCI-H226 lung, 79.6%; with NCI-H322M lung, 99.9%; in the experiment on HOP-62 NSCLC it was 89.9%; in the experiment with NCI-H460 lung it was 108%; in the experiment with HOP-92 NSCLC it was 70.9%. Also, the growth with NCI-H522 lung is 47.6%; in the experiment with A549/ATCC NSCLC, 99%; in the experiment with 786-0 renal it was 57.5%; in the experiment on COLO 205 colon it was 102%; in the experiment with DU-145 prostate it was 105%; in the experiment on K-562 leukemia it was 57.5%. The growth was 106% with MALME-3M melanoma; 75.9% with MDA-MB-231 breast; 83.6% with RXF 393 renal; 81.5% in the experiment with SF-268 CNS; 97.7% in the experiment with SF-295 CNS; 89.6% with SF-539 CNS. The results for the growth in the experiment on UACC-257 melanoma and in the experiment on M14 melanoma were 115% and 106%, respectively.

Take `N#Cc1c(-c2ccc(Cl)cc2)nc(NN=Cc2ccc[nH]2)nc1N1CCOCC1`: the growth was 92.4% in the experiment on NCI-H23 lung; 61.8% with NCI-H226 lung; 95.4% in the experiment with NCI-H322M lung; 41.6% with HOP-62 NSCLC; 36.7% in the experiment with NCI-H460 lung; 68.9% with HOP-92 NSCLC. Further, the growth is 8.32% (active) in the experiment with NCI-H522 lung; 54.4% in the experiment with A549/ATCC NSCLC; 23.9% in the experiment with 786-0 renal; 81.6% with COLO 205 colon; 84.2% in the experiment on DU-145 prostate; 44.2% in the experiment with K-562 leukemia. In addition, the growth is 88.9% with MALME-3M melanoma; 79.7% in the experiment on MDA-MB-231 breast; 63.1% with RXF 393 renal; 46.2% with SF-268 CNS; 58.4% in the experiment on SF-295 CNS; 33.4% in the experiment with SF-539 CNS. In addition, the growth was 101% with UACC-257 melanoma and 105% in the experiment on M14 melanoma.

As for `CSc1ccc(N2C(=N)C(=S)N(c3ccc(C)cc3)C2=O)cc1`, the growth with NCI-H23 lung was 98.3%; in the experiment with NCI-H226 lung, 96.3%; in the experiment on NCI-H322M lung it was 99%; in the experiment on HOP-62 NSCLC, 86.2%; in the experiment with NCI-H460 lung, 102%; in the experiment with HOP-92 NSCLC, 90%. Moreover, the growth was 80.5% with NCI-H522 lung; 87.6% in the experiment on A549/ATCC NSCLC; 91.5% in the experiment with 786-0 renal; 98% with COLO 205 colon; 104% with DU-145 prostate; 82% in the experiment on K-562 leukemia. In addition, the growth with MALME-3M melanoma was 94.4%; with MDA-MB-231 breast it was 101%; in the experiment with RXF 393 renal, 113%; in the experiment with SF-268 CNS, 90.7%; with SF-295 CNS it was 96.1%; in the experiment with SF-539 CNS, 92.8%. In addition, the results for the growth with UACC-257 melanoma and in the experiment with M14 melanoma were 99.7% and 86.1%, respectively.

For `COc1ccc(/C=C(\C(=O)NCc2cccnc2)S(=O)(=O)c2ccccc2)cc1OC`, the growth with NCI-H23 lung is 37.1%; with NCI-H226 lung it was 74.6%; in the experiment with NCI-H322M lung it was 41.3%; in the experiment on HOP-62 NSCLC, 50.7%; in the experiment on NCI-H460 lung, 14.7%; in the experiment on HOP-92 NSCLC, 43.5%. For the same compound, the growth in the experiment on NCI-H522 lung was -4.24% (active); in the experiment with A549/ATCC NSCLC, 45.7%; in the experiment with 786-0 renal it was 20.8%; in the experiment with COLO 205 colon, 30.2%; in the experiment with DU-145 prostate, 5.77% (active); in the experiment on K-562 leukemia, 8.68% (active). For the same compound, the growth was 48% with MALME-3M melanoma; 22.8% with MDA-MB-231 breast; 15.5% in the experiment with RXF 393 renal; 29.1% in the experiment on SF-268 CNS; 57.8% in the experiment on SF-295 CNS; 15.3% with SF-539 CNS. In addition, the results for the growth with UACC-257 melanoma and with M14 melanoma were 44.7% and 28.8%, respectively.
